Results taken from PubChem BioAssay (Tox21).
Several values for one entry are separate records, joined by “and”; a condition that tells them apart may be missing. Equal values may be shown once. Results filed as inconclusive are left out. Activity calls are given as the source filed them. The call rests on the fitted dose curve.

Target: 5-hydroxytryptamine receptor 2A (Homo sapiens) (UniProt P28223)
Experiment: 5-hydroxytryptamine receptor 2A (HTR2A) small molecule agonists, cell-based qHTS assay (AID 1963587); further: nearly all actives have a fitted effect of over 30% in size
Settings: HTR2A-CHO cells, calcium flux fluorescence, agonist mode; series mostly up to 76.8 µM; activation: at the top concentration
Description: National Center for Advancing Translational Sciences [NCATS]
Division of Preclinical Innovation [DPI]
U.S. Environmental Protection Agency [EPA]
National Institutes of Environmental Health Sciences [NIEHS]
National Toxicology Program [NTP]
U.S. Food and Drug Administration [FDA]
The HTR2A receptor is a subtype of the 5-HT2 receptor that belongs to the serotonin receptor family and is a G protein-coupled receptor (GPCR). The HTR2A-CHO cell line stably expressing human 5-hydroxytryptamine receptor 2A (HTR2A) can be used for screening agonists of interactions between 5-HT2 and its ligands. The HTR2A-CHO calcium flux assay is a homogeneous fluorescence-based assay for detecting the intracellular calcium level using FDSS kinetic plate reader system.
HTR2A-CHO cells were dispensed at 2000 cells/3uL/well in 1536-well black-clear bottom plates using a Multidrop Dispenser. After the assay plates were incubated at a 37 C/5% CO2 incubator for 18 h, 3 uL of Dye Loading Buffer was transferred to the assay plate by a Flying Reagent Dispenser. The assay plates were incubated at 37 C for 1h. For agonist mode, 23 nL of compounds dissolved in DMSO, positive controls or DMSO only was transferred to the assay plate by a pin tool. The fluorescence intensity in the plates was measured using FDSS 7000EX kinetic plate reader for 2 min at 1 sec intervals.
On the % scale 0 is the no-effect control and ±100 the full control effect; potency means the concentration at half of the fitted maximal effect.

Chain of 5-hydroxytryptamine receptor 2A (Homo sapiens) (P28223 whole entry, looked up): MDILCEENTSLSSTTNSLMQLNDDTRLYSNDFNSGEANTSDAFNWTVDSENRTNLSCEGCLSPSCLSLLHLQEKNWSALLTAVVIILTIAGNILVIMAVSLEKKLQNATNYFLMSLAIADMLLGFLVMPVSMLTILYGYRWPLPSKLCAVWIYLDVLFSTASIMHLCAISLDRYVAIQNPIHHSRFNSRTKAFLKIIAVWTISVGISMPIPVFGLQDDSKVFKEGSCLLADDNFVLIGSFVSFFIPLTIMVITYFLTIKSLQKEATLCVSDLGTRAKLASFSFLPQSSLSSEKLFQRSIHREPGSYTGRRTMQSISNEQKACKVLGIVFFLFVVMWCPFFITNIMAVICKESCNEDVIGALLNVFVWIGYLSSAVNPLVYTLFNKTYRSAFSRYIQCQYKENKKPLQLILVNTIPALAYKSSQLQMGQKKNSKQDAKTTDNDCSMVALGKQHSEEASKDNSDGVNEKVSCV

Question: Which “activation” value does the source give for COc1ccccc1C=O here?
Answer: The value was -3.71% (inactive).

Question: For O=C1c2cccc(O)c2C(=O)c2c(O)cccc21, which Potency is on record?
Answer: The Potency was “inactive”.

Question: How did the “activation” value turn out when Cc1ccccc1OCC(O)CO (stereo not given) was run?
Answer: Its value is -6.43% [at 35.6 µM] (inactive).

Question: For CC(=O)CCC(C)C, which “activation” value is on record?
Answer: Its value is -0.806% (inactive).

Question: For Nc1nccs1, which “activation” value is on record?
Answer: The value was 4.23% (inactive).

Question: Which “activation” value does the source give for Cc1ncc(CO)c(CN)c1O here?
Answer: The value was 14.9% [at 35.6 µM] (inactive).

Question: How did the “activation” value turn out when Fc1ccccc1-c1ccccc1 was run?
Answer: The value was 0.623% (inactive).

Question: For CCCCCCCCCCCCCCCC(=O)NCCO, which “activation” value is on record?
Answer: The value was 1.01% [at 35.6 µM] (inactive).

Question: For CCCCCOC(C)=O, which Potency is on record?
Answer: The Potency was “inactive”.

Question: How did the “activation” value turn out when [O]=[Zr] was run?
Answer: The value was -2.26% (inactive).

Question: Which “activation” value does the source give for CC(C)NC(=O)c1ccccc1N here?
Answer: The value was -2.35% (inactive).

Question: How did the Potency turn out when Oc1c(Cl)ccc(Cl)c1Cl was run?
Answer: Its Potency is “inactive”.

Question: Which “activation” value does the source give for CC(C)=CCC/C(C)=C/C#N here?
Answer: Its value is -2.43% (inactive).

Question: With C[n+]1ccn(CCO)c1 as the compound, how does the Potency read?
Answer: The Potency was “inactive”.

Question: With CC/C=C\C/C=C\C/C=C\CCCCCCCC(=O)O as the compound, how does the Potency read?
Answer: Its Potency is “inactive”.

Question: With CC(C)(CCC(=O)O)C(=O)O as the compound, how does the “activation” value read?
Answer: The value was -1.06% (inactive).

Question: How did the “activation” value turn out when Nc1ccc(NCCO)c([N+](=O)[O-])c1 was run?
Answer: Its value is 1.31% (inactive).

Question: How did the “activation” value turn out when COC(=O)Cc1cccc2ccccc12 was run?
Answer: Its value is -0.559% (inactive).

Question: CCCC(=O)OCc1ccccc1 was tested. Which “activation” value did it give?
Answer: The value was -0.833% (inactive).

Question: For OCCNCCO, which Potency is on record?
Answer: The Potency was “inactive”.

Question: How did the “activation” value turn out when O=c1[nH][nH]c(=O)c2cc([N+](=O)[O-])ccc12 was run?
Answer: Its value is 0.219% (inactive).

Question: O=C(OC(=O)c1ccccc1)c1ccccc1 was tested. Which “activation” value did it give?
Answer: Its value is -0.961% (inactive).

Question: How did the “activation” value turn out when Nc1ccc2c(S(=O)(=O)O)cccc2c1S(=O)(=O)O was run?
Answer: Its value is -0.43% [at 35.6 µM] (inactive).

Question: For CCC/C=C/CO, which “activation” value is on record?
Answer: The value was 2.28% (inactive).

Question: With Nc1ccccc1N as the compound, how does the Potency read?
Answer: The Potency was 50.1 µM (active) and 30.9 µM (active).

Question: O=C1OC(CN2CCOCC2)CN1/N=C/c1ccc([N+](=O)[O-])o1 (stereo not given) was tested. Which “activation” value did it give?
Answer: The value was -1.23% [at 35.6 µM] (inactive).

Question: With CCN(CC)C(=O)C1CN2CCc3cc(OC)c(OC)cc3C2CC1OC(C)=O (stereo not given) as the compound, how does the “activation” value read?
Answer: Its value is 2.75% [at 35.6 µM] (inactive).

Question: How did the “activation” value turn out when CCCCCCCCCCCCCCCC was run?
Answer: The value was -0.734% (inactive).

Question: How did the “activation” value turn out when CCCc1c2oc(C(=O)O)cc(=O)c2cc2c(=O)cc(C(=O)O)n(CC)c12 was run?
Answer: The value was 2.09% [at 35.6 µM] (inactive).

Question: Which “activation” value does the source give for CC1=CC[C@@]23C[C@@H]1C(C)(C)[C@@H]2CC[C@H]3C here?
Answer: The value was 0.948% (inactive).

Question: CCOC(=O)CCC(C)=O was tested. Which “activation” value did it give?
Answer: Its value is 3.14% (inactive).

Question: How did the “activation” value turn out when Cc1ccc(S(=O)(=O)O)c(C)c1 was run?
Answer: Its value is 1.02% (inactive).

Question: Which activation does the source give for CCCCCCCCCCCCCCCCI here?
Answer: Its activation is -2.69% [at 15.9 µM] (inactive).

Question: Which “activation” value does the source give for O=S(=O)(O)c1cccc2c(S(=O)(=O)O)cccc12 here?
Answer: Its value is 3.99% (inactive).

Question: For C[C@@H](O)[C@H]1C(=O)N2C(C(=O)O)=C([C@H]3CCCO3)S[C@H]12, which “activation” value is on record?
Answer: The value was 0.63% [at 35.6 µM] (inactive).

Question: O=S(=O)(O)c1ccc2cc(O)c(S(=O)(=O)O)cc2c1 was tested. Which “activation” value did it give?
Answer: The value was 0.0845% (inactive).

Question: Cc1cccc2cccnc12 was tested. Which “activation” value did it give?
Answer: The value was -0.365% (inactive).

Question: Which “activation” value does the source give for COC(=O)CCC(=O)O here?
Answer: The value was 0.875% (inactive).

Question: For O=C[C@H](O)[C@@H](O)[C@H](O)[C@H](O)CO, which “activation” value is on record?
Answer: Its value is 1.57% (inactive).

Question: Which “activation” value does the source give for CC(C)C(=O)O here?
Answer: The value was -0.631% (inactive).
